Compound activity: PubChem BioAssay, several laboratories
Rows were chosen to be rich in hits. Some 2.1% of all compounds tested hit in one or more screens of this group.
Rpn11 inh = blocks the human proteasome subunit Rpn11; O00487; human 26S proteasome, Ub4-pepOG fluorescence polarization; 20S core pre-blocked with epoxomicin; inhibition, % at 20 µM; 360,000 tested, 0.59% active;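 active means inhibition at 20 µM, scaled to each plate's controls, above about 33%, limit read from the data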
TPT1 inh = inhibitors of Candida albicans tRNA 2'-phosphotransferase TPT1 | recombinant caTPT1, FP RNA substrate dephosphorylation | inhibition, % at 5 µM | 300,000 tested, 0.81% active | AID 1962;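 active means inhibition above the mean of all tested compounds plus 3 SD, set per screening campaign, cut at about 24% in these data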;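 further: plate controls were DMSO alone for no effect and ferristatin control at 100 nM for full effect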
HNF4A DNA FP = change in binding of human HNF4 alpha to DNA; P41235; HNF4a-FITC DNA binding, fluorescence polarization, 1 h; activity change, % at 10 µM; 360,000 tested, 0.3% active; AID 1224865; in the data active means activity change above about 30%, passing the limit was not always enough
Myeloid diff 2 = myeloid differentiation induction. ER-HoxA9 myeloid progenitors, lysozyme-GFP differentiation, flow cytometry. calls only at 10 µM. 360,000 tested, 1% active. AID 624256;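 active means normalized GFP-positive differentiation at or above the plate's own cutoff, the solvent-only control mean plus 3 SD; inconclusive means no clear call, values can overlap the other calls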;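 further: cells exposed to compound for four days before flow analysis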
Rpn11 inh conf = Rpn11 inhibition confirmation, single concentration | purified human 26S proteasome, Ub4-pepOG fluorescence polarization; proteasome pretreated with epoxomicin | 1,900 tested, 29% active | inhibition, % at 20 µM | shares compounds with Rpn11 inh | AID 602318
MMP-2 counter = counter-screen for RPN11 inhibitors: inhibition of human MMP-2 | inhibition, % at 20 µM | shares compounds with Rpn11 inh | recombinant MMP-2, FRET peptide cleavage fluorescence | 1,900 tested, 4% active;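 further: human MMP-2 activated beforehand with APMA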
Thrombin inh = thrombin (bovine) inhibition counter-screen; shares compounds with Rpn11 inh; bovine thrombin cleavage of Ub4-pepOG, fluorescence polarization; inhibition, % at 20 µM; 1,900 tested, 13% active; AID 602333;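 active means mean inhibition at least 40% at 20 µM, or signal 3 deviations below plate average, so some actives read negative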;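 further: plate controls were thrombin with DMSO for no effect and buffer wells lacking thrombin for full effect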
Target sequence (P00735 whole entry, looked up): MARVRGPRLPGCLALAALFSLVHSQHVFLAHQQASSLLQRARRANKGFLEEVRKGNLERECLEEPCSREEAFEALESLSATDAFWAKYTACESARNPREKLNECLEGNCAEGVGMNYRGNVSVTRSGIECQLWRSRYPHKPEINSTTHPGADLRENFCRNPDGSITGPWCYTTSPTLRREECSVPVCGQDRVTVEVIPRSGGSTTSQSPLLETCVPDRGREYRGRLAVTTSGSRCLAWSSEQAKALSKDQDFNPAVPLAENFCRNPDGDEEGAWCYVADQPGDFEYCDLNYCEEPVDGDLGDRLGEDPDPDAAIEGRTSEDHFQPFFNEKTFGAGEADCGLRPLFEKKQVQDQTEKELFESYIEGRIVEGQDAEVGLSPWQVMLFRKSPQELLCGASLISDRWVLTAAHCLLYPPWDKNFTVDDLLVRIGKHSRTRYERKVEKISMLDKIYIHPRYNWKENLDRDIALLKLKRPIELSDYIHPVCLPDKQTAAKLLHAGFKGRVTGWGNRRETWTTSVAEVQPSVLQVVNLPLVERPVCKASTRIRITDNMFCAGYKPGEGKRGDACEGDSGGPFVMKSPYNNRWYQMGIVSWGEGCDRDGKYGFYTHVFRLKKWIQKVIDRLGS
Myeloid diff CP1 = myeloid differentiation induction | shares compounds with Myeloid diff 2 | ER-HoxA9 myeloid progenitors, GFP/Mac1 double-positive flow | calls only | 2,300 tested, 2% active | AID 651706;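 active means share of green or green-and-red cells above 9 and 9% in run 1 or 4 and 3% in run 2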
GFP autofluor = compound fluorescence in myeloid differentiation counter-screen. shares compounds with Myeloid diff 2. ER-HoxA9 myeloid progenitors, no estrogen, GFP autofluorescence flow cytometry; vehicle wells 0%, positive control 100%. fluorescence response, % (concentration not given with the values). 2,300 tested, 7.4% active;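 active means over 5% cells positive for green fluorescent reporter, or over 2% positive for both it and APC stain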;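 further: range taken on the double positive population between DMSO and positive control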
* marks the source's active call; other numbers are inactive results; i = inactive; ? = inconclusive; . = not tested or not shown; + = active, no number; ! = not confirmed by another sample. Unless noted, no stated cut-off is given here; in the data, active means inhibition above about 40%; inactive means the rest.

SMILES	Rpn11 inh	TPT1 inh	HNF4A DNA FP	Myeloid diff 2	Rpn11 inh conf	MMP-2 counter	Thrombin inh	others
CC(C)c1ccc(OCC(=O)N(Cc2ccccc2)c2ccccn2)cc1	42.9*	-1.1	2.3	i	5.2	-19.4	6.7
Cc1cc(C)c2cc3c(N)c(C(=O)Nc4c(C)[nH]c(=O)[nH]c4=O)sc3nc2c1	46.0*	47.8*	4.6	+	121.7*	-29.1	13.5	Myeloid diff CP1=i;GFP autofluor=4.5
CCN1C(=O)c2cccc3c(N)ccc(c23)C1=O	-259.3	-94.0	-100.8	i	.	.	.
COc1ccc(C2SCC(=O)N2c2c(C)n(C)n(-c3ccccc3)c2=O)cc1OC (stereo not given)	31.1*	-0.5	0.4	+	-2.3	-28.7	1.3	Myeloid diff CP1=i;GFP autofluor=0.3
O=C(N/N=C\c1ccc(OC(=O)c2cccs2)cc1)c1ccc(Cl)cc1	76.0*	-2.2	8.0	i	31.3	3.9	-3.7
CO/C([O-])=N/c1c[n+](-c2ccc(Cl)cc2)no1	84.0*	-1.5	6.7	i	-9.0	23.2	-1.6
CC(=O)Oc1ccc(CCC(C)OC(C)=O)cc1 (stereo not given)	57.5*	-2.0	0.5	i	-14.4	-0.4	-11.7
O=C1CCCN1CCCNS(=O)(=O)c1ccc(Cl)c(C(=O)N2CCOCC2)c1	-1.7	0.4	-2.7	i	.	.	.	Myeloid diff CP1=i;GFP autofluor=0.0
COc1ccc(/C=c2\sc3nc(-c4ccccc4)c(-c4ccccc4)n3c2=O)cc1OC	140.4*	18.0	3.8	i	-1.9	-22.3	-27.3
COc1ccccc1NC(=S)N(Cc1ccco1)Cc1cc2cc(C)cc(C)c2[nH]c1=O	-3.0	0.1	2.6	i	.	.	.	Myeloid diff CP1=i;GFP autofluor=0.0
COC(=O)c1cc2c(=O)c3ccccc3oc2nc1/C=C/N(C)C	44.3*	.	110.0	+	29.8	-38.9	10.2	Myeloid diff CP1=+;GFP autofluor=1.1
COc1ccc(NC(=O)c2cccc3c(-c4cnn(C)c4)coc23)cc1	-9.1	.	-2.9	i	.	.	.
C=CCn1c(SCC(=O)Nc2ccc(-c3nc4ccc(C)cc4s3)cc2)nnc1-c1ccccc1	64.1*	8.7	2.0	i	80.6*	-18.3	-2.9
Cc1ccc(Cn2ncc3c(N4CCN(c5ccc(C)cc5)CC4)ncnc32)cc1	101.6*	-1.3	-32.5	i	-2.8	10.9	4.0
COc1ccccc1C(=O)Nc1nnc(S(=O)(=O)N(C)Cc2ccccc2)s1	1.1	0.8	-2.3	i	.	.	.
CCOC(=O)N1CCC(NC(=O)c2cccc3c2C(=O)N(Cc2cccnc2)C3)CC1	-7.6	-1.2	1.4	i	.	.	.
COc1cccc(/C=N/NC(=O)CSc2cccc3cccnc23)c1	38.2*	2.9	-2.7	i	-15.6	1.8	-16.6
COc1ccc2c(-c3cc4ccc(OCc5ccc(F)cc5)cc4oc3=O)cc(=O)oc2c1	78.4*	6.7	4.7	i	15.5	-42.9	17.6
Cc1cccc(CSc2cccc3cccnc23)c1	69.9*	0.8	-2.2	i	42.5*	-20.2	-6.5
NS(=O)(=O)c1ccc(N/C=C\C(=O)c2ccc3ccccc3c2)cc1	44.6*	10.5	-2.3	i	67.1*	37.5	-11.7
Cc1ccc(S(=O)(=O)/N=C2\C(=O)c3ccccc3C([O-])=C2n2cc[n+](CCC(C)C)c2)cc1	10.0	0.2	-0.9	.	.	.	.
O=C(CSc1ncn[nH]1)Nc1ccc(S(=O)(=O)Nc2ncccn2)cc1	1.0	0.2	-0.5	i	.	.	.
CC(=O)Nc1cccc(C(=O)NNC(=O)c2n[nH]c(=O)c3ccccc23)c1	-2.6	.	-0.4	i	.	.	.
C=CCNc1nc2c(c(=O)n(C)c(=O)n2C)n1Cc1ccc(F)cc1	-2.6	-0.4	2.4	i	.	.	.	Myeloid diff CP1=i;GFP autofluor=0.6
CC1=C(C(=O)Nc2ccccc2Cl)C(c2ccc(N(C)C)cc2)NC(=O)N1 (stereo not given)	64.0*	13.1	24.8	+	32.7	8.6	30.9	Myeloid diff CP1=i;GFP autofluor=0.3
